# Results from the OligoGym collection.
# Biological target: CCNA1
# Experiment: pooled miR-30 sensor sort-seq; sequence = guide strand
# Details: shRNA
# Also: reference of the scale not given here.
row,Sequence,sensor-assay potency score (higher = more potent)
1,TGATATAGACAAACTCGTCTAC,0.267
2,TAATTGCTTGCTGAGGTCGATG,-1.07
3,TTGTAAACAACATTAGTTGATC,-0.494
4,TATATCTCTTCATATTTCGAAG,-1.14
5,TAGAACTTTCAGAAGCAAGTGT,0.493
6,TTTGTGTATGTATCATCGGTGA,-0.746
7,TGAGTATCTGACAAGCATCGGG,0.0337
8,TTTTGTGTATGTATCATCGGTG,0.2
9,TTGCTTGCTGAGGTCGATGGGG,-0.835

# Biological target: CCNG1
# Experiment: as above
# Details: shRNA
row,Sequence,sensor-assay potency score (higher = more potent)
1,TACATTTGTGAAATGTTGCTTT,0.17
2,TTTGACTTTCCAACACACCTTC,0.153
3,TAGCATTTCACATTTAGGCTTT,0.478
4,TCTGAAGACATTCTATTCCTTC,-0.269
5,TTAACTCTACACACTTCTGTGC,0.175
6,TTAGCTTTGATTTGAATGCTTC,0.215
7,TTCTGTTAACTCTACACACTTC,-0.348
8,TTGACTTTCCAACACACCTTCT,-0.557
9,TAGTCTCAAACCACAGACCTTT,-0.816
10,TTGGCTGACATCTAGACTCCTG,0.244
11,TTTAGACAGGAATCTGTCCAGT,-0.19
12,TTCAACTTCTGAACATTTGGTT,0.69
13,TAGTCTTGCAGTCATTCTGAGG,-1.44
14,TTCAGTTGAGCTTCTAGTCTTT,0.39
15,TTGGATACAAGCTCTTGCCAGA,-0.511
16,TTAGTCTCAAACCACAGACCTT,-1.23
17,TTAGTCTTGCAGTCATTCTGAG,-0.381
18,TTTGGATACAAGCTCTTGCCAG,-0.48
19,TTCATTTTAGACAGGAATCTGT,0.0756
20,TTTTAGACAGGAATCTGTCCAG,0.0176
21,TTCTATTGATTTTACAGCCAAA,-1.32

# Biological target: CD180
# Experiment: as above
# Details: shRNA
row,Sequence,sensor-assay potency score (higher = more potent)
1,TTTAACATTATTGCCATTGAAG,-1.17
2,TAGCTGAGGACATTCTTTGAAT,-0.948
3,TAAATTAATGGTGCTCTGCTGG,-0.664
4,TGAAGTAGGTTGGTCTTCGTGA,-0.298
5,TTGAGTTGCAGACTGCAGCAGT,0.0591
6,TACACTGAGAACTAATTTCTTG,-0.423
7,TTGTGTTTGGTAGAGTGTCAGG,-0.807
8,TAGTAGAGTTCTGCAGACCATT,-1.3
9,TTGGTCTTCGTGATAGTCCCAT,0.105
10,TTTAACTGCAAAAAATAGCAGA,-0.349
